Hits are enriched below; roughly 11% of the tested compounds scored in any of these assays.
JMJD2A Tudor: qHTS Assay for Inhibitors of JMJD2A-Tudor Domain; Lysine-specific demethylase 4A (Homo sapiens), O75164; AlphaScreen JMJD2A-Tudor / H3K4me3 peptide binding; Potency, µM (titrated, usually from 114 µM), actives largely listed as inhibitors; 390,000 tested, 4.4% active; AID 504339, 2011; note: nearly all actives have a fitted effect of over 50% in size
BAZ2B block: qHTS Assay for Inhibitors of BAZ2B | Bromodomain adjacent to zinc finger domain protein 2B (Homo sapiens), Q9UIF8 | AID 504333, 2011 | AlphaScreen BAZ2B-H3K14Ac peptide displacement | 360,000 tested, 4.4% active | Potency, µM (top dose mostly 114 µM), most hits filed as inhibitors; note: nearly all actives have a fitted effect of over 60% in size
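AlphaScreen displacement of biotin-H3(5-23)K14Ac peptide (50 nM final) from BAZ2B (50 nM final) in PBS pH 7.4, 0.01% Tween-20; complex preformed 30 min RT, then compounds (top 110 uM) 30 min RT, beads 20 min dark.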
G9a inh: qHTS Assay for Inhibitors of Histone Lysine Methyltransferase G9a | G9a H3K9 monomethylation, AlphaScreen, 2 h | AID 504332, 2011 | Potency, µM (top dose mostly 102 µM), most hits filed as inhibitors | 350,000 tested, 8.8% active; note: nearly all actives have a fitted effect of over 75% in size
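AlphaScreen detection with an anti-monomethyl H3K9 antibody quantified product after a 2 h room-temperature reaction containing 500 nM biotinylated H3K9 peptide, 20 µM SAM and 20 nM enzyme, which had been preincubated 15 min with compound.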
PI5P4Ka inh: qHTS for Inhibitors of phosphatidylinositol 5-phosphate 4-kinase (PI5P4K); Phosphatidylinositol 5-phosphate 4-kinase type-2 alpha (Homo sapiens), P48426; PI5P4Kalpha enzyme, ADP-Glo luminescence, 60 min; stronger effect = lower value; max response, %; 330,000 tested, 1.2% active; AID 652105, 2013; active = max response of -50% or lower; inconclusive = between -30% and -50%; inactive = -30% or higher; note: value at the top dose of about 77 µM
Target sequence (P48426 whole entry, looked up): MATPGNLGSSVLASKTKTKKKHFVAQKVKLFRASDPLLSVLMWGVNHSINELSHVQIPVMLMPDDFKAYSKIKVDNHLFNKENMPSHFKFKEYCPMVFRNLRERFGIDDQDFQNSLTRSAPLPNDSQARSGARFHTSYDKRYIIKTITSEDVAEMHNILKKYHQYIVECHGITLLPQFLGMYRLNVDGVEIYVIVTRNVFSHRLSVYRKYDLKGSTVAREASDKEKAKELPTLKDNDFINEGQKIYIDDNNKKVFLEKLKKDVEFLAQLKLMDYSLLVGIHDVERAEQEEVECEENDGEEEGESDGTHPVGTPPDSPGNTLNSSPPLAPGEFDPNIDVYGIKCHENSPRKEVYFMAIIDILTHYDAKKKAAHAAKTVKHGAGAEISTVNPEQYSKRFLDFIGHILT
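Compounds were pin-transferred onto PI5P4Kalpha and substrate in HEPES pH 7.4 buffer with EGTA, CHAPS and 5% DMSO. ATP (5 microM final) started the reaction, which ran 60 minutes at room temperature before ADP-Glo detection.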
L3MBTL1 inh: qHTS Assay for the Inhibitors of L3MBTL1. AlphaScreen L3MBTL1–H3K9me1 peptide binding. Potency, µM (doses to about 57.1 µM), most hits filed as inhibitors. Lethal(3)malignant brain tumor-like protein 1 (Homo sapiens), Q9Y468. 230,000 tested, 0.66% active; note: nearly all actives have a fitted effect of over 60% in size
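L3MBTL1 50 nM + b-AHA-H3(1-15)K9me1 75 nM, 30 min RT; compound added, 30 min RT; streptavidin donor/Ni-chelate acceptor beads 10 ug/mL each final, 30 min RT dark; AlphaScreen read.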
HP1b binding inh: HTS for Inhibitors of HP1-beta Chromodomain Interactions with Methylated Histone Tails. AID 540317, 2011. AlphaScreen HP1-beta / biotin-H3K9me3 peptide binding. Potency, µM (doses to about 114 µM), actives largely listed as inhibitors. 390,000 tested, 0.56% active. Chromobox protein homolog 1 (Homo sapiens), P83916; note: nearly all actives have a fitted effect of over 70% in size
Target sequence (P83916 whole entry, looked up): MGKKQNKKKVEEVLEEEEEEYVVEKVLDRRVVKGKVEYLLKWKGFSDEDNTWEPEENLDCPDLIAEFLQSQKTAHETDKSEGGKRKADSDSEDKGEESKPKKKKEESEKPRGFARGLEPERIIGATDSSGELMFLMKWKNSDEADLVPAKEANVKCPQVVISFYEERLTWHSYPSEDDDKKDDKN
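AlphaScreen: HP1-beta (50 nM) preformed 30 min with biotin-H3(1-18)K9me3 peptide (50 nM) in PBS pH 7.4, 0.01% Tween-20. Compound added for 30 min at RT, then streptavidin donor/nickel chelate acceptor beads (10 ug/mL) for 30 min.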
A number is an active result; i = inactive; ? = inconclusive; nt = not tested or not shown; [ ] = remark or other dose. Unless noted, calls come from the whole dose curve; as a rule, active = well fitted inhibition curve with a large enough effect; inconclusive = small, poorly fitted or top-dose-only effect; inactive = no such curve, though single readings can be large or run the other way.

SMILES	JMJD2A Tudor	BAZ2B block	G9a inh	PI5P4Ka inh	L3MBTL1 inh	HP1b binding inh
CCN(CC)CCN(C(=O)c1ccc(C(=O)OC)cc1)c1nc2ccc(Cl)cc2s1	?	i	i	nt	nt	i
CC(C)(C)OC(=O)N1Cc2ccccc2C[C@H]1C(=O)O	i[11.4 µM]	?	56µM	i	i	i
C#CCOCCOCCOCCNc1nc(N2CCN(C(=O)[C@H]([C@@H](C)CC)n3cc([C@@H](N)CO)nn3)CC2)nc(N2CCN(C(=O)[C@H](Cc3ccc(O)cc3)n3cc([C@@H](N)CC(C)C)nn3)CC2)n1	56.2µM	31.6µM	?	i	?	i
COc1ccc(S(=O)(=O)c2c(Nc3ccc(F)cc3)sc(C(=O)c3ccc4c(c3)OCO4)c2N)cc1	i	i	i	nt	nt	i
COC(=O)[C@@]1(Cc2ccc(F)cc2)[C@H]2c3cc(C(=O)N4CCCC4)n(Cc4ccc(C(F)(F)F)nc4)c3C[C@H]2CN1C(=O)c1ccccc1	?	?	50µM	i	i	i
CC(=O)Nc1ccc(NC(=O)CS(=O)(=O)c2cn(CC(=O)N3CCCC3)c3ccccc23)cc1	i	i	40µM	i	nt	i
Cc1ccc(NC(=S)N(CCCN2CCOCC2)Cc2ccco2)cc1	i	i	39.8µM	i	i	i
Cc1ccc(S(=O)(=O)N2CCN(c3nc(-c4cccs4)nc4nc[nH]c34)CC2)cc1	i	nt	nt	nt	nt	i
COc1ccc(S(=O)(=O)N2CCN(C(=S)Nc3ccc(S(N)(=O)=O)cc3)CC2)cc1	i	i	79µM	i	nt	i
O=C(Nc1ncc(S(=O)(=O)c2ccc([N+](=O)[O-])cc2)s1)c1ccc2ccccc2c1	i	i	i	i	i	i
COC(=O)c1sc2cccc(F)c2c1S(=O)(=O)NCc1ccc(Cl)cc1	i	i	i	nt	nt	i
NC(=O)CSc1nc2ccccc2c(=O)n1CCc1ccccc1	i	i	79.4µM	i	i	i
Cc1occc1C(=O)Nc1cccc2ccccc12	i	i	11.2µM	i	i	i
O=C(CNCc1ccccc1Cl)Nc1ccc2c(c1)OCCO2	28.2µM	56.2µM	nt	i	i	?
O=S(=O)(N/N=C1\CC(c2ccccc2)Oc2ccccc21)c1ccccc1 (stereo unspecified)	i	i	i[0.501 µM]	i	?	i
S=C(NCc1ccc(Cl)cc1)Nc1ccccc1Cl	i	i	i	i	i	i
CCOc1ccc(OCC)c(NC(=O)CN2CCN(c3cccc(C)c3C)CC2)c1	1.58µM	?	?	nt	i	?
CCOC(=O)c1sc(NC(=O)C(C)Sc2nc(-c3ccccc3)cc(C(F)(F)F)n2)c(C(=O)OC)c1C (stereo unspecified)	i	i	i	nt	nt	i
O=[N+]([O-])c1cc(Cl)cc(/C=N/n2cnnc2)c1O	i	nt	i	i	i	i
C=CCn1c(Cc2cccs2)nnc1SCC(=O)NCc1ccco1	?	?	45µM	i	nt	i
O=Cc1nc(-c2ccc(Cl)cc2)n2ccccc12	?	i	i	i	?	i
COc1ccc(NC(=O)N2CCCC3(CCN(S(=O)(=O)c4ccccc4)CC3)C2)cc1	nt	nt	i[12.7 µM]	nt	nt	nt
C=CCn1c(-c2csc(-c3ccc(Cl)cc3)n2)n[nH]c1=S	i	i	?	i	nt	i
CCN(CC(=O)Nc1ccccc1OC)C(=O)c1cccc(-n2cccc2)c1	?	?	45µM	i	nt	i
O=C(CSc1ncnc2nc[nH]c12)c1ccc([N+](=O)[O-])cc1	i	79µM	nt	i	i	i
SMILES	JMJD2A Tudor	BAZ2B block	G9a inh	PI5P4Ka inh	L3MBTL1 inh	HP1b binding inh
Cc1cccc(-c2noc(-c3ccccc3OCC(=O)Nc3ccc([N+](=O)[O-])cc3)n2)c1	28µM	i	?	nt	nt	i
O=C(CSc1nc(-c2ccccc2)cs1)NC(=O)NCc1ccco1	i	i	i	nt	i	i
COc1ccc(OC)c(CN2CCC(C(=O)N(C)CCc3ccc(OC)c(OC)c3)CC2)c1	22.4µM	i	nt	i	i	i
CC(C)OP(=O)(c1ccc(N(C)C)cc1)C(O)c1c(Cl)cccc1Cl (stereo unspecified)	i	i	i[2.33 µM]	i	nt	i
Cc1ccc(Cl)cc1N1CCN(C(=O)c2ccc3c(c2)N(Cc2ccccc2)CCS3)CC1	i	i	?	nt	nt	i
Cc1ccc(C)c(NC(=S)NC(NC(=O)N(C)C)C(Cl)(Cl)Cl)c1 (stereo unspecified)	i	i	4.5µM	nt	i	i
CN1CCN(C(=O)c2cc3c(ccc4ccccc43)oc2=O)CC1	i	i	50.1µM	i	i	i
COc1ccc(/C=C2\SC(=Nc3ccccc3)NC2=O)cc1	nt	i	nt	nt	i	nt
CCOC(=O)c1[nH]cnc1C(=O)O	2µM	20µM	i[12.7 µM]	i	nt	i
COc1cc(OC)c(NC(=O)C(Cc2ccccc2)NS(=O)(=O)c2cccc3nsnc23)cc1Cl (stereo unspecified)	?	nt	i	nt	nt	i
COCCNC(=O)CCC1CCN(Cc2cccc(-c3ccc(C)o3)c2)CC1	i	i	22µM	i	i	i
O=C1OC(/C(=C\Nc2cc(Cl)ccc2O)[N+](=O)[O-])c2ccccc21 (stereo unspecified)	?	45µM	10µM	i	i	?
CN(C)c1ccc(C=c2c3ccccc3n3c2c2c([n+]3C)CCCC2)cc1	28.2µM	nt	nt	i	nt	?
COc1ccc(-c2nc(C#N)c(N3CCN(c4ccccc4)CC3)o2)cc1	?	?	8.9µM	i	i	i
O=C(CCS(=O)(=O)c1ccccc1)N(CCCN1CCOCC1)c1nc2ccccc2s1	i	i	40µM	i	i	i
O=C(CSc1nc2ncc(Br)cc2[nH]1)c1ccc([N+](=O)[O-])cc1	?	?	14µM	i	i	?
COC(=O)c1cc(CN2CCN(c3ccccc3C)CC2)ccc1O	2µM	56µM	7.1µM	nt	nt	?
O=C(NCc1ccccc1Cl)c1cnc2n(c1=O)CCS2	i	i	56µM	i	nt	i
c1ccc2oc(SCc3nc4ccccc4s3)nc2c1	i	i	i	i	nt	i
Clc1ccc(Nc2ncnc3ccc(Br)cc23)cc1	i	i	i	nt	i	i
O=C(CSc1nnc(CCc2ccccc2)n1-c1ccc(Cl)cc1)c1ccccc1	i	i	11µM	-50	i	i
COc1ccccc1Nc1nc(NCC2CCCO2)c2ccccc2n1 (stereo unspecified)	50µM	i	i	?	i	i
c1ccc(C2c3[nH]c4ccccc4c3CCN2Cc2cccn2-c2ccccn2)nc1 (stereo unspecified)	?	20µM	?	i	i	i
CCOC(=O)C1=C(C)OC(N)=C(C#N)C1c1cc(OC)c2c(c1)OCO2 (stereo unspecified)	i	i	i	i	i	i
Cc1ccc(O/C=C2/Nn3c(nnc3-c3cc(-c4ccccc4)n[nH]3)S2)cc1	i	nt	nt	nt	nt	i
COc1ccc(-c2noc(CN3CCC(Cc4ccccc4)CC3)n2)cc1	i	i	i	nt	i	i
COc1ccc(C(CNC(=O)COc2ccc(Cl)c(C)c2)N2CCOCC2)cc1 (stereo unspecified)	i	i	i	nt	nt	i

Source: PubChem BioAssay
